The panel holds about 83,000 compounds, 20% with a hit somewhere; the sample as a whole holds those more often.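 Percent growth is the endpoint: 0 to 100 indicates growth inhibition (40 means 60% inhibition), 0 means no net growth, and negative values indicate cell death.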 Unmarked numbers belong to inactive results. The source made the active and inactive calls. How the source made its calls: active means growth percent below 10; inactive means the rest.

The assay deals with HCT-15 colon. The assay is described as follows: NCI-60 one-dose screen, 48 h (100 = growth as untreated, 0 = no growth, -100 = all killed). The note with it: 10 µM unless noted.
With `Cn1ccnc1C(=O)/C=C/c1ccc(CC(=O)Nc2ccccc2)cc1`, the growth is 6.26% (active).

As for `Cc1ccc2oc(=O)cc(C3c4ccc([nH]4)C(c4cc(=O)oc5ccc(C)cc45)c4ccc([nH]4)C(c4cc(=O)oc5ccc(C)cc45)c4ccc([nH]4)C(c4cc(=O)oc5ccc(C)cc45)c4ccc3[nH]4)c2c1` (stereo not given), the growth was -46.9% (active). As to `CC(C)(C)CC(C)(C)c1ccc(OCCOCC[N+](C)(C)Cc2ccccc2)cc1`, the growth is 95.2%. `CN1CCN(CCCOc2cccc3nc(Nc4cc(Cl)cc(Cl)c4)ccc23)CC1`: the growth is -73.6% (active). Take `CC(C)C[C@@H](NC(=O)[C@@H](Cc1ccccc1)NC(=O)c1cnccn1)B1Oc2ccc(C[C@H](NC(=O)[C@H](Cc3ccc4c(c3)OB([C@@H](CC(C)C)NC(=O)[C@@H](Cc3ccccc3)NC(=O)c3cnccn3)O4)NC(=O)[C@@H](N)CC3CCC4OB([C@@H](CC(C)C)NC(=O)[C@@H](CC5CCCCC5)NC(=O)C5CNCCN5)OC4C3)C(=O)NCCCC[C@@H]3NC(=O)[C@@H](Cc4ccccc4)NC(=O)[C@H](CC(=O)O)NC(=O)CNC(=O)[C@H](CCCNC(=N)N)NC3=O)cc2O1` (stereo not given in full): the growth is -49.1% (active). In the case of `CCN(CC)c1ccc(/C=N\NC(=O)/C=C/C=C/c2ccc3c(c2)OCO3)c(O)c1` it was 21.3%; in that of `O=S(=O)(Nc1ccc(NS(=O)(=O)c2ccccc2)c(Cl)c1)c1ccccc1`, 110%; in that of `COc1ccc(/C=C/c2nc3ccccc3nc2/C=C/c2ccc(OC)cc2)cc1`, 94.5%. `COc1ccc(/C=C/C(=O)c2cc(O)ccc2O)cc1`: the growth was 87.7%. With `O=CNc1ccc2c(c1)Cc1cccc(NC=O)c1-2`, the growth was 91.8%. For `FC(F)(F)c1[nH]ncc1-c1nc2ccc3n[nH]c(C#Cc4cccnc4)c3c2c2c1CCCC2`, the growth was 36.1%. On to `CCOc1cc2ncc(C#N)c(Nc3ccc(OCc4cccc(F)c4)c(Cl)c3)c2cc1NC(=O)CCCCC1CCSS1` (stereo not given), for which the growth was 97%. In the case of `O=C(COc1ccc(-c2nc3cc(Cl)c(Cl)cc3[nH]2)cc1)N=Nc1c(O)[nH]c2ccccc12`, the growth was 79.4%.

In the case of `Nc1n[nH]c2cc(F)c([C@@H]3Nc4ccc5[nH]ncc5c4[C@H]4C5CCC(C5)[C@@H]34)cc12` (stereo not given in full), the growth is 6.23% (active). For `C#CC(F)(F)[C@]1(O)CC[C@H]2[C@@H]3CCC4=CC(=O)CCC4=C3[C@@H](c3ccc(C(C)=O)cc3)C[C@@]21C`, the growth was 89.6%. Take `CCCOc1cc2ccccc2cc1C(=O)Nc1nc(N)c2c(ccc3nccc32)[nH]1`: the growth is -44.7% (active).

For the molecule `CCc1nc(N)nc(N)c1C#CC(C)c1cc(-c2ccnc(C)c2)c2oc(C)nc2c1` (stereo not given), the growth was 10.7%.

With `Clc1ccc2c(NCCCCNc3nc(N4CCCCC4)nc4ccccc34)ccnc2c1`, the growth is -38.2% (active). In the case of `O=c1ccccc(-c2ccc(-c3ccco3)cc2)c1O` it was 29%; in that of `CCOC(=O)c1c(C)oc2ncnc(N3CCN(C(=S)Nc4ccccc4)CC3)c12`, 90.6%.

In the case of `CCN1CCN(c2nc(NCCNc3ccnc4cc(Cl)ccc34)c3ccccc3n2)CC1`, the growth is 7.08% (active).

In the case of `COc1ccc(-c2n[nH]nc2-c2csc3ccccc23)cc1OC`, the growth was 16.4%. Turning to `COc1ccc(O)c(N=Nc2nccs2)c1`, the growth was 67.3%. For the molecule `O=C(Oc1cccnc1)c1ccsc1Nc1ccnc(C(F)(F)F)c1`, the growth was 45.9%. `Oc1ccccc1-c1nnc(CNc2ccc(Cl)cc2)o1`: the growth was 20.7%. Regarding `NC1=C(Cl)C(=O)c2ccc(S(N)(=O)=O)cc2C1=O`, the growth was -58.2% (active). Take `CCOc1cc2ncc(C#N)c(Nc3ccc(F)c(Cl)c3)c2cc1NC(=O)CC1CCSS1` (stereo not given): the growth is -71.1% (active). On to `Clc1ccc2c(NCCCCNc3nc(N4CCOCC4)nc4ccccc34)ccnc2c1`, for which the growth is 22.9%. Take `Cc1ccc(-c2onc3c(=O)[nH]nc(-c4ccccc4)c23)cc1`: the growth was 31.7%. The same measure for `CN(Cc1cc(Cl)cc(Cl)c1O)Cc1cc(Cl)cc(Cl)c1O`: 40.5%. Turning to `CCN1CCN(c2nc(NCCCNc3ccnc4cc(Cl)ccc34)c3ccccc3n2)CC1`, the growth was 25.8%.

With `CSc1ccc(-c2ccccc(=O)c2O)cc1`, the growth was 26.9%. The same measure for `Clc1ccc2c(NCCCNc3nc(-n4ccnc4)nc4ccccc34)ccnc2c1`: 87%. On to `CC1CCNC(C)C1` (stereo not given), for which the growth was 108%. With `COc1ccc(NC(=O)c2ccc(/C=C/C(=O)c3ncc[nH]3)cc2)cc1`, the growth was 35.2%.

For the origin of these results see PubChem BioAssay (NCI).
